# The campaign covered roughly 310,000 compounds. About 14,000 (4.5%) showed an effect of 50% or more. The effect is printed as a negative number. For the sample, strong results were picked, then their nearest neighbours and some compounds at random.
# Target: human ether-à-go-go-related gene (hERG) potassium channel (human, UniProt Q12809)
# Test: primary screen, population patch clamp on CHO cells stably expressing hERG; higher = less effect of the substance
# 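Further: peak tail current of the secondary pulse compared with the same well before compound.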
# Sequence of human ether-à-go-go-related gene (hERG) potassium channel (Q12809 whole entry, looked up): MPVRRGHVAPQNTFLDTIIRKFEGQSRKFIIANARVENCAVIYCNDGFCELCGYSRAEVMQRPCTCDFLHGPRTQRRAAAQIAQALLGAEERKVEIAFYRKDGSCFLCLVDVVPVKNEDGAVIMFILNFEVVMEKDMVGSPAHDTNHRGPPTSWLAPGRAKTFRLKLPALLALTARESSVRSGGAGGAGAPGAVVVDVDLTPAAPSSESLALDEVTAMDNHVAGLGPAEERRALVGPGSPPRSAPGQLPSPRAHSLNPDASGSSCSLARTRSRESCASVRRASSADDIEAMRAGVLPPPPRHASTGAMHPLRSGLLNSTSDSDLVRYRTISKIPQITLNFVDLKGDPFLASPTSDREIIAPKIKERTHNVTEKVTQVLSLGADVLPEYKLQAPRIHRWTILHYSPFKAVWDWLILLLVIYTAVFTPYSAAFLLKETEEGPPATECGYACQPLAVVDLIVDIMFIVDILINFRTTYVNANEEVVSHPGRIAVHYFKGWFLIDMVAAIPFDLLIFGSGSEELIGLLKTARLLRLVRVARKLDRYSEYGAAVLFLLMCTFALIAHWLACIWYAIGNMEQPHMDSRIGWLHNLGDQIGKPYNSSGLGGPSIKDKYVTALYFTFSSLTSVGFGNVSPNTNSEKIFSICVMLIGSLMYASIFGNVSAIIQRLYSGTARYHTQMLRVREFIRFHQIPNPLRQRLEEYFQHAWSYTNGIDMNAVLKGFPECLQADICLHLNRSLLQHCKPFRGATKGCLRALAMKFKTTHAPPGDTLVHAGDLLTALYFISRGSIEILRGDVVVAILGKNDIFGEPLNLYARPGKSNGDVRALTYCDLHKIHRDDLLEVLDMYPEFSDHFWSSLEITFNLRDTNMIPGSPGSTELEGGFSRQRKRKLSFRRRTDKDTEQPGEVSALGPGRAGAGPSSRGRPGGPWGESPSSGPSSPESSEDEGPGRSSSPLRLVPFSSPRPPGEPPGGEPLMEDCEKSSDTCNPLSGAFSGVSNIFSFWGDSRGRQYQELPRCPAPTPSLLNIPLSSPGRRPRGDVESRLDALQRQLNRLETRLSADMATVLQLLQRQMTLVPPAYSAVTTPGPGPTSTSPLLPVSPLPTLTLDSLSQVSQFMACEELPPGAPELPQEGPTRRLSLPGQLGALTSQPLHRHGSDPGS
row,Compound,"hERG current change (%, negative = inhibition) at 10uM"
1,CCOc1ccc(Cc2nnc(N)s2)cc1OCC,-6.21%
2,CCOc1ccccc1N(C(=O)c1snc(C(N)=O)c1N)C(C(=O)NC1CCCC1)c1ccco1 (centres unmarked),-55%
3,Cn1nc(C(C)(C)C)c([N+](=O)[O-])c1C(=O)N1CCOCC1,17.3%
4,Cc1ccc2nc(NCc3ccccc3)c(C=NCc3cccnc3)c(=O)n2c1,3.39%
5,CCCCOc1ccc(CSC(=N)N)cc1[N+](=O)[O-].Cl,-64.1%
6,CCNc1nc(-c2ccc(OC(F)F)cc2)c(C)s1,15.1%
7,O=C(O)c1ccc2ccccc2c1O.OCc1cc(C(O)CNCCCCCCOCCCCc2ccccc2)ccc1O (centres unmarked),-45.5%
8,CCCCCOc1ccc(Br)cc1/C(C)=N/NC1=NCCN1,-70.1%
9,Cc1cc(C)cc(C(=O)NC(CC(N)=O)c2ccc(NCC3CC3)c([N+](=O)[O-])c2)c1 (centres unmarked),-30.4%
10,CC(C)CCN1CCN(Cc2cc(F)ccc2-n2cccn2)CC1CCO (centres unmarked),-25.8%
11,Cc1ccc(C(=O)N/C(=C\c2cccs2)C(=O)NCCCN2CCOCC2)cc1,-61.4%
12,OC(CNCc1ccccc1)COc1ccccc1 (centres unmarked),-11.9%
13,Cn1c(SCC(=O)Nc2nccs2)nnc1C12CC3CC(CC(C3)C1)C2,-6.22%
14,CCN(CC)S(=O)(=O)c1ccc(N2CCOCC2)c(NC(=O)Cc2cccc3ccccc23)c1,-1.03%
15,COc1ccc(CNC2CCCCC2C)c(OC)c1 (centres unmarked),-56.9%
16,COCCN=C1NN=C(c2ccc(C)c([N+](=O)[O-])c2)CS1,11.7%
17,CC(C)C(=O)Nc1ncc(Cc2ccc(Cl)cc2)s1,6.53%
18,O=C(CSc1nnc2ccccn12)NC(=O)NC1CCCC1,13.4%
19,CS(=O)(=O)N1CCC(C(=O)Nc2ccc(C(F)(F)F)cc2)CC1,12.4%
20,O=C(CCc1ccncc1)NC1CCCc2c1cnn2-c1ccc(F)cc1F (centres unmarked),-12.5%
21,CSc1nnc(SCC(=O)N(C)c2c(N)n(Cc3ccccc3)c(=O)[nH]c2=O)s1,5.79%
22,COc1ccc(C(CNC(=O)c2cccc(S(=O)(=O)N3CCCC3)c2)N2CCCC2)cc1 (centres unmarked),-22.9%
23,CN(C)c1ccc(CNCCC(Cc2ccccc2)c2ccco2)cc1 (centres unmarked),-52.3%
24,Cc1cccc(C)c1NC(=O)C1(N(Cc2ccco2)C(=O)c2ccccn2)CCCC1,5.95%
25,COc1ccc(-c2nnc(C3CCN(S(=O)(=O)c4ccccc4)CC3)o2)cc1,-47.4%
26,CCN(CC)CCOC(=O)C(O)(c1ccccc1)c1ccccc1.Cl,-42.1%
27,C=CCc1cccc2cc(C(=O)OCC)c(=O)oc12,-42.3%

row,Compound,"hERG current change (%, negative = inhibition) at 10uM"
1,CCN(CC)S(=O)(=O)c1ccc(C)c(NC(=O)CN2CCN(C)CC2)c1.O=C(O)C(=O)O,-12.4%
2,COc1ccc(CN2CCCC(CNC(=O)c3ccc(F)cc3)C2)c(F)c1 (centres unmarked),-75.4%
3,O=C(NC1CC1)c1cc2c(s1)-c1ccccc1OC2,12.6%
4,O=C1C(Cl)=C(Nc2cccc(O)c2)C(=O)N1Cc1ccccc1,-62.4%
5,Cc1sc2nc(CN3CCOCC3)nc(N3CCC(C(N)=O)CC3)c2c1C,5.73%
6,O=c1nc2ccccc2c2n1CC(CN1CCN(Cc3ccccc3)CC1)N2 (centres unmarked),-66.1%
7,CC(NC(=O)/C=C/c1ccco1)c1nc2ccccc2n1Cc1ccccc1F (centres unmarked),0.704%
8,CN1CCCN(C(=O)COc2cccc(C(F)(F)F)c2)CC1,-0.603%
9,COc1ccc(-n2cc(CNCC3CC(=O)N(C4CC4)C3)c(-c3ccccc3Cl)n2)cc1 (centres unmarked),-13.4%
10,Cl.N#CC(c1ccccc1)C1CCN(Cc2ccccc2)CC1 (centres unmarked),-50.9%
11,COC(=O)c1cc(S(=O)(=O)NCCc2ccc(Cl)cc2)c[nH]1,-3.4%
12,COc1ccccc1Nc1nc(N)nc(CN2CCN(c3ccccc3F)CC2)n1,-35.9%
13,Cc1cc(Cl)cc(Cl)c1OCCN1CCCC1,-55%
14,CN1/C(=C\C=O)C(C)(C)c2ccccc21,12.9%
15,COc1ccc(N2CCN(C(=O)Cn3cnc4c3c(=O)n(C)c(=O)n4C)CC2)cc1,5.48%
16,O=C(c1cccc(Cl)c1)C1CCCN(Cc2ccc(N3CCNC3=O)cc2)C1 (centres unmarked),-43.7%
17,O=C(CCNC(=O)c1ccc([N+](=O)[O-])cc1)Nc1cccc(S(=O)(=O)N2CCOCC2)c1,-31.7%
18,O=C1C2C3C=CC(C2C(=O)N1C1CCCCC1)C1C(=O)N(C2CCCCC2)C(=O)C31 (centres unmarked),14.7%
19,O=C(CN1C(=O)C2C3C=CC(C3)C2C1=O)NC1CCCc2ccccc21 (centres unmarked),-2.95%
20,COc1ccccc1NC(=O)c1ccc(S(=O)(=O)N(C)c2ccccc2)cc1,-3.47%
21,COc1ccc(S(=O)(=O)N2CCOC23CCN(S(=O)(=O)c2cc(C)ccc2OC)CC3)cc1,26.8%
22,O=C(CN(C(=O)c1ccccc1Cl)N1C(=O)C2C3C=CC(C3)C2C1=O)c1cccs1 (centres unmarked),7.25%
23,C/C(=C1\SC(N2CCOCC2)=NC1=O)c1ccc(C)cc1,-10.8%
24,Cc1ccc(C(C)C)c(OCC(=O)Nn2c(=O)[nH]c3ccccc3c2=O)c1,-12.6%
25,COc1cc(OC)cc(C(=O)N2CCN(Cc3ccccc3[N+](=O)[O-])CC2)c1.O=C(O)C(=O)O,-46.5%
26,O=C(O)c1ccc(COc2ccccc2[N+](=O)[O-])o1,14.8%

# — paper PMC4336329 (PLoS ONE, 2015)
